Columns and labels:
Experiment in all cases: log2 ratio of Biotin-Ahx-Ub-VS probe labelling (fragment/DMSO); higher = less target engagement (more negative = stronger competition), active = hit call of the paper (q ≤ 0.05, log2 ratio ≤ -1)
Settings in all cases: compound concentration: 200 uM; treatment time: 3 h
[1] = biological target: T1, USP42 (UniProt Q9H9J4)
T1 sequence (whole entry): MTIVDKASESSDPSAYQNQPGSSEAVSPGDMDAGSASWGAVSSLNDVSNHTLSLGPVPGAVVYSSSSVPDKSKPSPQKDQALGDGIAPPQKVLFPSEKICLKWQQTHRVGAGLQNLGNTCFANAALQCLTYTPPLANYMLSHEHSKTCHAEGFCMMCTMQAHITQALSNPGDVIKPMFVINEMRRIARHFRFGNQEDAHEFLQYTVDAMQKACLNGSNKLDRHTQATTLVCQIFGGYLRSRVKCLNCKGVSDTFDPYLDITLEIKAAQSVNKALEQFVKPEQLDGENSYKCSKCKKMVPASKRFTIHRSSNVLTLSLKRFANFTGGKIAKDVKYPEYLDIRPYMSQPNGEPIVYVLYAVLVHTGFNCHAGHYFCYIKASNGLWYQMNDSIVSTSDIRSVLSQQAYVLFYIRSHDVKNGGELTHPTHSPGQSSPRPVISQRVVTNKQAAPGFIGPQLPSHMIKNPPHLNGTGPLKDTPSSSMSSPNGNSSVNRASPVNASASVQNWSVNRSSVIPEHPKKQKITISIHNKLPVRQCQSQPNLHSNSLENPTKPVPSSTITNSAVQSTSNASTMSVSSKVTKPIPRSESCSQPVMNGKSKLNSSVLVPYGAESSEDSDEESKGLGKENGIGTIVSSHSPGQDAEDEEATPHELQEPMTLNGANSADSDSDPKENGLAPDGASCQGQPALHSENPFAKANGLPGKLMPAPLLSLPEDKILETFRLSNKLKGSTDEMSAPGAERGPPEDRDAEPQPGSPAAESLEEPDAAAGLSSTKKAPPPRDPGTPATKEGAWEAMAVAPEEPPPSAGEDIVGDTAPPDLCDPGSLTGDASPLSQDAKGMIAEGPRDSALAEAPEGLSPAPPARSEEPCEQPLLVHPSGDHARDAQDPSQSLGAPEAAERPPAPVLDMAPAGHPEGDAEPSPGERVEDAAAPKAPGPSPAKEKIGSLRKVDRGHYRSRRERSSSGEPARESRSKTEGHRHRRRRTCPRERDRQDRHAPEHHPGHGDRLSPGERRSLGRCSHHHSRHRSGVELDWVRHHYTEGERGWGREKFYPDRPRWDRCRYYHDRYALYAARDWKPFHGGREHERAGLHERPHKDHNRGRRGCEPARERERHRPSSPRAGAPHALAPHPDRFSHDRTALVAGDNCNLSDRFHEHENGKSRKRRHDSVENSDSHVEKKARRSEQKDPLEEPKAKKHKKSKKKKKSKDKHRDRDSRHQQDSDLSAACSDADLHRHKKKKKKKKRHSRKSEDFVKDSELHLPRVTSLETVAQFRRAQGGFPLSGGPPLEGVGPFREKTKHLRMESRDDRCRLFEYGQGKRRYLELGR
Method in brief: (§1)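 HEK293T lysate (495 µg per sample, in Tris/CHAPS/IGEPAL buffer with protease inhibitors) was exposed in triplicate for 3 h to fragment at 200 µM or to vehicle, then to Biotin-Ahx-Ub-VS at 0.5 µM final for 1 h. Labelled DUBs were enriched on NeutrAvidin, digested with LysC and trypsin, and analysed by diaPASEF LC-MS/MS. Spectronaut label-free quantities were normalised to the global median, and values are average log2 ratios of fragment over vehicle from an unpaired t-test. Only proteins with ≥2 unique peptides were used.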

[2] = biological target: USP46 (UniProt P62068)
Method in brief: as §1

[3] = biological target: T2, USP47 (UniProt Q96K76)
T2 sequence (whole entry): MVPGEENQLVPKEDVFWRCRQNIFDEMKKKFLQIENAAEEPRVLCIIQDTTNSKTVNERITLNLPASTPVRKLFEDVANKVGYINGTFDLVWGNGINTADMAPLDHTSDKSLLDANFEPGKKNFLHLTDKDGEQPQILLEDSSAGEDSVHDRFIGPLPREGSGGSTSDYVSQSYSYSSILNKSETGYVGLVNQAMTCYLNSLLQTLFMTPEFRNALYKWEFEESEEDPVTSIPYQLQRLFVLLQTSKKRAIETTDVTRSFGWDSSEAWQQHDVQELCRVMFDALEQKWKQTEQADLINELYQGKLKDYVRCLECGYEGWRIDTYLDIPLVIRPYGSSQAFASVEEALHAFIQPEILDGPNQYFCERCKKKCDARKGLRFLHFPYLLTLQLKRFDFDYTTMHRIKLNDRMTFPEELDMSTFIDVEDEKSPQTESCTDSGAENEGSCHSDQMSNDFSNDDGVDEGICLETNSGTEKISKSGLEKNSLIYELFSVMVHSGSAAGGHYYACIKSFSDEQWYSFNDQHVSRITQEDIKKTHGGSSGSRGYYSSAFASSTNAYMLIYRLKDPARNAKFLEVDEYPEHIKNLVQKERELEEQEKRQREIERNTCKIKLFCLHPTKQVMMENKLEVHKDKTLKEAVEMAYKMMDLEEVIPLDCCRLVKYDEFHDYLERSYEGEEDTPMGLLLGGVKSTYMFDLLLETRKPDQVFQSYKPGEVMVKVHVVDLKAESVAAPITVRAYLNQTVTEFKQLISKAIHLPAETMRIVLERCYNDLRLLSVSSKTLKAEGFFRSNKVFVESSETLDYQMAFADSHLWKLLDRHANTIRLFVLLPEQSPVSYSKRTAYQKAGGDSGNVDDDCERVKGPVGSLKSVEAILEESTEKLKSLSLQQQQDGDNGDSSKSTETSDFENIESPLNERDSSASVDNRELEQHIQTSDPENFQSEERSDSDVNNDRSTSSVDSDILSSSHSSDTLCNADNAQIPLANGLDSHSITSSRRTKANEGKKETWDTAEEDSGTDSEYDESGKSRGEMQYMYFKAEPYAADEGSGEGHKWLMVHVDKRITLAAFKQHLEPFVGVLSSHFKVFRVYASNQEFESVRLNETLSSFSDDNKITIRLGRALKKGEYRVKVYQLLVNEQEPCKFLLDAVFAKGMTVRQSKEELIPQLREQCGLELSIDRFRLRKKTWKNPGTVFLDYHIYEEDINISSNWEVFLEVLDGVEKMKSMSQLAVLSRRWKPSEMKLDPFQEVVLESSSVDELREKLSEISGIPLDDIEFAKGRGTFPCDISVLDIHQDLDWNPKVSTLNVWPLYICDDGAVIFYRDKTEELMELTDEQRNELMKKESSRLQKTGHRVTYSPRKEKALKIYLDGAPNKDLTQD
Method in brief: as §1

[4] = biological target: T3, USP48 (UniProt Q86UV5)
T3 sequence (whole entry): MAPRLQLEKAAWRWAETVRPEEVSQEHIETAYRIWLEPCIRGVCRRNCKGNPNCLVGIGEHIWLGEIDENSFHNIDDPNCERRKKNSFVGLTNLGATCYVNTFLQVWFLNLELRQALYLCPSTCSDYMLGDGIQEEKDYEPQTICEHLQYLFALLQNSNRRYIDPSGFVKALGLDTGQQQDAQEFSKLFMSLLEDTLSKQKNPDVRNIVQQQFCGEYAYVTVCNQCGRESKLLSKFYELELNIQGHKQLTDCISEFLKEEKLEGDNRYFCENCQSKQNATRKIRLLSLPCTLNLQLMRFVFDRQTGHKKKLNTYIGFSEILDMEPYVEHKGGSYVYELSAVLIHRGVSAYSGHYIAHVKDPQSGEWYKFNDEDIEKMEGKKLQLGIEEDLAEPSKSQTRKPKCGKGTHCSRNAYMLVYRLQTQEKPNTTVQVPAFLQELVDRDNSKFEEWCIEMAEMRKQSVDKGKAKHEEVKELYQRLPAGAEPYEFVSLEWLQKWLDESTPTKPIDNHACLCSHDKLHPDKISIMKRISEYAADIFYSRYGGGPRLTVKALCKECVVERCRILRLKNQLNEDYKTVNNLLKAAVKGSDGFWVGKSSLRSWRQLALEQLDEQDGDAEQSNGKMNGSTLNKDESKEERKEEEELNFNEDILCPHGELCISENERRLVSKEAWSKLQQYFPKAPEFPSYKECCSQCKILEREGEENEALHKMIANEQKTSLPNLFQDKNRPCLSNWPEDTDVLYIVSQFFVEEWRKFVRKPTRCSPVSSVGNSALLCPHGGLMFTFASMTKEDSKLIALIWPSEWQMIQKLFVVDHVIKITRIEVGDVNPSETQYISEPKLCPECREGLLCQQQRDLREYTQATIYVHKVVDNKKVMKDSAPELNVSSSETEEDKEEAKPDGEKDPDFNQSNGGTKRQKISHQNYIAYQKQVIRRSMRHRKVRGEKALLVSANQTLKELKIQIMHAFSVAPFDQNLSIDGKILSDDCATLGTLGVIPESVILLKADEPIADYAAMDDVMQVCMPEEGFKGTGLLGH
Method in brief: as §1

[5] = biological target: T4, USP5 (UniProt P45974)
T4 sequence (whole entry): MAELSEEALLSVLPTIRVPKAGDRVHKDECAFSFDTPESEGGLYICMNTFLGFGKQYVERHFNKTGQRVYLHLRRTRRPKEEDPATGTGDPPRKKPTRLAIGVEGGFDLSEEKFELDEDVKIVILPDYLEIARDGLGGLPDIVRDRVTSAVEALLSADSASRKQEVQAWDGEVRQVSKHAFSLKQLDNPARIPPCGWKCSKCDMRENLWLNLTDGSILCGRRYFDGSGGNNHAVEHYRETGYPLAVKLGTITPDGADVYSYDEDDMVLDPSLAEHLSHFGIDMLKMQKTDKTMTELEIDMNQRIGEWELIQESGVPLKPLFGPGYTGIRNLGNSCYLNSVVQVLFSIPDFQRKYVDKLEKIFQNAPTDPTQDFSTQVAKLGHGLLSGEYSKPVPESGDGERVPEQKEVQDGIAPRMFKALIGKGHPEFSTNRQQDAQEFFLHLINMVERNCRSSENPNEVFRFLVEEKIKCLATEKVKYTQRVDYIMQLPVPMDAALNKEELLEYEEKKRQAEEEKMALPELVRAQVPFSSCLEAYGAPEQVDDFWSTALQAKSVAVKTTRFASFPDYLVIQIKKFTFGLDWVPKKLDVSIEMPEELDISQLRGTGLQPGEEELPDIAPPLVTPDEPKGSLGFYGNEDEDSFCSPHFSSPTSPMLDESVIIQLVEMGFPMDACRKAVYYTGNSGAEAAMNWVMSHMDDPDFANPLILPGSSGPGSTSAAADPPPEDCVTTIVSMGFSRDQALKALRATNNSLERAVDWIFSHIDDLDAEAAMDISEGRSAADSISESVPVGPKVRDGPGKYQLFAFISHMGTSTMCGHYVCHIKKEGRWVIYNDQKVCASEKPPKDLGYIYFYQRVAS
Method in brief: as §1

[6] = biological target: USP54 (UniProt Q70EL1)
Method in brief: as §1

[7] = biological target: USP7 (UniProt Q93009)
Method in brief: as §1

[8] = biological target: T5, USP8 (UniProt P40818)
T5 sequence (whole entry): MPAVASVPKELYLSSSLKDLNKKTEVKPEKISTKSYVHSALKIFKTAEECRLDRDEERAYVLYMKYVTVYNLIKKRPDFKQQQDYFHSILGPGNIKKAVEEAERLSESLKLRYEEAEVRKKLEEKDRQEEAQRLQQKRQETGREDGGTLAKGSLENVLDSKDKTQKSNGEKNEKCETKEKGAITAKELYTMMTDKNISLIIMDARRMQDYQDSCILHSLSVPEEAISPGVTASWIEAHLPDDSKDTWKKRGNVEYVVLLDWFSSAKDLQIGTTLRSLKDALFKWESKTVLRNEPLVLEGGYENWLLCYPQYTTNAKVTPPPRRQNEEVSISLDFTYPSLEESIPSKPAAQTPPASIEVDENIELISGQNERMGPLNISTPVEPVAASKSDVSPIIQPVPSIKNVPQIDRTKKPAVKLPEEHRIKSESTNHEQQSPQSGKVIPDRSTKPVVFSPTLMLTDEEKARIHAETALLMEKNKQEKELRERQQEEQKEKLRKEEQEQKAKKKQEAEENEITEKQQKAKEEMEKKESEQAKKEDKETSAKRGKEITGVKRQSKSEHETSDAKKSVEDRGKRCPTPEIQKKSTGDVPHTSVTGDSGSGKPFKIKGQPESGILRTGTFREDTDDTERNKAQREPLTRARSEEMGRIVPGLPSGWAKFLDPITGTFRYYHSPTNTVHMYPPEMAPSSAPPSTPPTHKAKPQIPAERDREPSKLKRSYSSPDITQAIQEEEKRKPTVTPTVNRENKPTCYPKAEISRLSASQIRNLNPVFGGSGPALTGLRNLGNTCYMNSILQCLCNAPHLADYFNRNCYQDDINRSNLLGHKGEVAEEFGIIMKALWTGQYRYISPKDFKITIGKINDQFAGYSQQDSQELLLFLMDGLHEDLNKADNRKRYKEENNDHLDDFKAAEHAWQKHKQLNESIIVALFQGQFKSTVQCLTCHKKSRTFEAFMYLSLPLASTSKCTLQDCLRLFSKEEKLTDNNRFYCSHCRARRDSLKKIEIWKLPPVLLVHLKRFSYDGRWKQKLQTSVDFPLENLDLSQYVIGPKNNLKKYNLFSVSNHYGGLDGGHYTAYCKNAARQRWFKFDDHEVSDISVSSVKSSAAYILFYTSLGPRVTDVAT
Method in brief: as §1

Measured: log2 ratio of Biotin-Ahx-Ub-VS probe labelling

Sequence of USP54 (Q70EL1 whole entry): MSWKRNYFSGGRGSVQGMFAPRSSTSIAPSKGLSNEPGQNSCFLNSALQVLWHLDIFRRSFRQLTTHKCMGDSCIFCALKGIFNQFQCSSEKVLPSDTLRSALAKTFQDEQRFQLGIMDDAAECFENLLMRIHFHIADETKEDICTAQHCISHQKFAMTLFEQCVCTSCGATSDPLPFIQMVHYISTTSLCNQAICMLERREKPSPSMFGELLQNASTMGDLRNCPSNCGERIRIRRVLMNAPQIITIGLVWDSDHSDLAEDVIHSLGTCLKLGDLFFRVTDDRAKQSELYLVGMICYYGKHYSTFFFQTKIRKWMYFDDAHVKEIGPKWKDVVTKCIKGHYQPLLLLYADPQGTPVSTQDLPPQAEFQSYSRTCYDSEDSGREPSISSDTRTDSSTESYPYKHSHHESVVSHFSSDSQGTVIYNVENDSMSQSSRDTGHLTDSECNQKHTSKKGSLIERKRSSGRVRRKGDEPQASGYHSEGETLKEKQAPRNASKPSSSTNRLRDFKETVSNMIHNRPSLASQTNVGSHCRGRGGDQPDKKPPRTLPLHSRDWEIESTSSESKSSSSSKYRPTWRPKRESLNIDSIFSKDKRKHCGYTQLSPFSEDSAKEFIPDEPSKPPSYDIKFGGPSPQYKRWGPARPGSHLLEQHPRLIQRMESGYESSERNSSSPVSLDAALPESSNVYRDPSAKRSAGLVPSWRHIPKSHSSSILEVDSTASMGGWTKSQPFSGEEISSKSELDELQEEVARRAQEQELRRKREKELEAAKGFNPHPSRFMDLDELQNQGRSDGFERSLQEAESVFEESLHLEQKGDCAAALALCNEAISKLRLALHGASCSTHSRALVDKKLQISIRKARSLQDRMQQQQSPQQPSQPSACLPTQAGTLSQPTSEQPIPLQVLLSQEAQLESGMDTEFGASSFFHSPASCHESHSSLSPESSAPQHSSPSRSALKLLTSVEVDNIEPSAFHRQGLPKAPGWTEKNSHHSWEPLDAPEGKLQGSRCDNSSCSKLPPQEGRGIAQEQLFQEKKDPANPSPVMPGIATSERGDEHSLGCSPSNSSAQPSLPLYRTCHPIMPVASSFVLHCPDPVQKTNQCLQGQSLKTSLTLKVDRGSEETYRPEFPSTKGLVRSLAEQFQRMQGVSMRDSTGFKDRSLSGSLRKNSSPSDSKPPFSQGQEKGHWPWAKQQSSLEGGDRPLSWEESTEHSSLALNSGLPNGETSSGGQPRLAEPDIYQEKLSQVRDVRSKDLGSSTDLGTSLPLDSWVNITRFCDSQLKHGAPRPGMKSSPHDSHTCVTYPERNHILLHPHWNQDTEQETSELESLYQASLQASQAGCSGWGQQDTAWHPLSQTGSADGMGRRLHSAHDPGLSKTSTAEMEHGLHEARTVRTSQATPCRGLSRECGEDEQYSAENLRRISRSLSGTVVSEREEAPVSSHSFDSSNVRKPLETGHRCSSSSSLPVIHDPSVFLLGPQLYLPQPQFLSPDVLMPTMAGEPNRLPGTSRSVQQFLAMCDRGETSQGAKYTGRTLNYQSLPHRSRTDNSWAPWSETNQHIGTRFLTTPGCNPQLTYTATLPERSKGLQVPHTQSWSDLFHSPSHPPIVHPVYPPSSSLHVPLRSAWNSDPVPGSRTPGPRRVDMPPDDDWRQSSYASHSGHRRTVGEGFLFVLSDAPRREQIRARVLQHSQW
Sequence of USP7 (Q93009 whole entry, looked up): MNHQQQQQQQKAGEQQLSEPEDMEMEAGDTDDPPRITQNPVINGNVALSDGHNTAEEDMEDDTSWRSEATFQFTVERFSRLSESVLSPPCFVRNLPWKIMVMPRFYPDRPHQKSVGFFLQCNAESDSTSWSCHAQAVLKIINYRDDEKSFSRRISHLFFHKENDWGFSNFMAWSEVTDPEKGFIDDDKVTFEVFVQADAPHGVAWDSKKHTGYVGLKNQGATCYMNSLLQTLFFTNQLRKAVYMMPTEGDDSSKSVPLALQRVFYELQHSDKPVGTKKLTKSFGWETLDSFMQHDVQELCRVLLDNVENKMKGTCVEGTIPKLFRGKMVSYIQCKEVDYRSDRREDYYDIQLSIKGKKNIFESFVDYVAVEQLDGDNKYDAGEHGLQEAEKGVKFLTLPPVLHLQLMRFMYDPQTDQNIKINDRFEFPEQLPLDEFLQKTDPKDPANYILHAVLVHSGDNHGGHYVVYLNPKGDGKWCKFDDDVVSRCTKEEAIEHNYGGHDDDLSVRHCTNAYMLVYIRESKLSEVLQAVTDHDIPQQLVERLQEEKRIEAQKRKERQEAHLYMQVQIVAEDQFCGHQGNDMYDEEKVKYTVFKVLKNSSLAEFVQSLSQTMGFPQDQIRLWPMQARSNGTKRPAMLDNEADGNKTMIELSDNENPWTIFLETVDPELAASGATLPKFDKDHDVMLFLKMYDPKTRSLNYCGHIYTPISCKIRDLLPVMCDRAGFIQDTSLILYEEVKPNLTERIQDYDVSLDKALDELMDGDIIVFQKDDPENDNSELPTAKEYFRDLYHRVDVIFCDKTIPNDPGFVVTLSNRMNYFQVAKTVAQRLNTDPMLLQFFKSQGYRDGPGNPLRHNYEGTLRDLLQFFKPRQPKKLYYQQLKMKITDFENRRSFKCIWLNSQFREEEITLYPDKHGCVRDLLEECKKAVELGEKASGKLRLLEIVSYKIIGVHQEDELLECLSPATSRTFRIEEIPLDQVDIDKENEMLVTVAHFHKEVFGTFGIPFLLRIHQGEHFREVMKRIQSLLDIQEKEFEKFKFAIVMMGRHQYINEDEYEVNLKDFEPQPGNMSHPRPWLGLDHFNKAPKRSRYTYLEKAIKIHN
Sequence of USP46 (P62068 whole entry): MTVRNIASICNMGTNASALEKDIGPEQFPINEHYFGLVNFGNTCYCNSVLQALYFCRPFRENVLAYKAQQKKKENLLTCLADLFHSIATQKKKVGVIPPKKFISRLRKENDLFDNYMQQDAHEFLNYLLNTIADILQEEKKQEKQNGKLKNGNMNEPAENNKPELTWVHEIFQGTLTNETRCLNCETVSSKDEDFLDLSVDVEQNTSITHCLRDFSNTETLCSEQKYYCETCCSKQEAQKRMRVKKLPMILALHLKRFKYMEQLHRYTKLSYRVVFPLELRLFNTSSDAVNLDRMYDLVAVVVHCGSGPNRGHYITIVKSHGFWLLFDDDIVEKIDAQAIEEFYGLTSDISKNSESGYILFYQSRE

Cc1cccc(C)c1NC(=O)CCl
inactive: [1] -0.0226 | [2] -0.0272 | [3] 0.139 | [4] -0.538 | [5] -0.194 | [6] 0.412 | [7] -0.264 | [8] -0.461
